Compounds with a hit are over-represented: about 5.2% of the library has one in this group of screens.
PLK1 PBD inh – inhibitors of human PLK1 polo-box domain binding; Potency, µM, without a hit: max response, negative = inhibition, actives largely listed as inhibitors; Plk1 PBD binding of FITC phosphopeptide, fluorescence polarization; hit rate 2.8% among 360,000; further: potency means the concentration at half of the fitted maximal effect; series mostly up to about 57 µM; on the % scale 0 is the no-effect control and ±100 the full control effect; nearly all actives have a fitted effect of over 65% in size
TrxR1 inh – blocks rat thioredoxin reductase 1; O89049; recombinant rTrxR1, NADPH fluorescence consumption, selenite substrate; Potency, µM (top dose mostly 114 µM), without a hit: at the top dose activity change, negative = inhibition, hits mostly inhibitors; hit rate 1% among 390,000; further: potency means the concentration at half of the fitted maximal effect; on the % scale 0 is the no-effect control and ±100 the full control effect; nearly all actives have a fitted effect of over 65% in size
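Rat TrxR1 (90 nM in the dispensed reagent) was pre-reduced with 400 uM NADPH for 5 min at room temperature, then incubated with compound for 15 min. After 400 uM selenite was added, NADPH fluorescence (Ex 340/Em 450 nm) was followed for 8 min.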
VDR inh – vitamin D3 receptor (human) inhibition. hit rate 0.93% among 400,000. AID 504847. Potency, µM, for the others: max response, negative = inhibition, actives largely listed as inhibitors. P11473. VDR-SRC2-3 peptide fluorescence polarization, 2 h; further: potency means the concentration at half of the fitted maximal effect; on the % scale 0 is the no-effect control and ±100 the full control effect
Target sequence (P11473 whole entry, looked up): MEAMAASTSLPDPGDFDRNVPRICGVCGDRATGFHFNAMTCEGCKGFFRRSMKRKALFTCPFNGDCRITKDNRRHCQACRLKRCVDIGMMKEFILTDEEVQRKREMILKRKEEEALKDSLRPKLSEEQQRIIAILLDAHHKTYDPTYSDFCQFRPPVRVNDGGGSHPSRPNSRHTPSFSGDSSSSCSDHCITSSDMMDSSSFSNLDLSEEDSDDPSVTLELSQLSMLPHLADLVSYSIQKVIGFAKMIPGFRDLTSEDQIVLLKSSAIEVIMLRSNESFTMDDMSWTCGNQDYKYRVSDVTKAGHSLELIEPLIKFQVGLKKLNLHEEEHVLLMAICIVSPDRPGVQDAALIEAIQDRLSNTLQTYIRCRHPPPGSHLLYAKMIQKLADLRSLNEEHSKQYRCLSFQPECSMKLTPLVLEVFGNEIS
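Measured by FP: displacement of SRC2-3 coactivator peptide from VDR by library compounds, following a two-hour ambient incubation.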
Sfp PPTase inh – blocks B. subtilis Sfp PPTase activity. Q9F4F7. Biochemical Sfp PPTase activity, qHTS. Potency, µM, inactives show largest response in the series, negative = inhibition, hits mostly inhibitors. hit rate 3.5% among 310,000. AID 1490;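 further: the enzyme is Sfp with the accession as filed and its product quenches rhodamine fluorescence; potency means the concentration at half of the fitted maximal effect; 0% = enzyme reaction without inhibitor and -100% = no enzyme wells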
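Reaction rates are the 30-min fluorescence difference (ex 525, em 598 nm) in wells containing 15 nM Sfp, 5 uM rhodamine-CoA and 12.5 uM BHQ-2-YbbR at pH 7.6 with 10 mM MgCl2.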
TrxR1 substrate – is turned over as a substrate by rat TrxR1 | Potency, µM (top dose mostly 114 µM), for the others: at the highest dose activity change, negative = substrate turnover | purified TrxR1 substrate turnover, NADPH consumption readout | O89049 | hit rate 0.01% among 390,000; further: potency means the concentration at half of the fitted maximal effect; on the % scale 0 is the no-effect control and ±100 the full control effect; nearly all actives have a fitted effect of over 50% in size
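Rat TrxR1, dispensed at 90 nM, was prereduced with 400 uM NADPH (final) for 5 min at ~22 deg C, then incubated with compound 15 min before 400 uM selenite. A first-read NADPH fluorescence drop versus no-compound background flagged substrates.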
mIDH1 inhibitor – blocks human mutant IDH1 R132H enzyme | O75874 | IDH1-R132H enzyme, NADPH consumption, diaphorase/resazurin fluorescence | Potency, µM (top dose mostly 76.6 µM), for the others: at the top dose activity change, negative = inhibition, usual class: inhibitors | hit rate 0.093% among 390,000; further: potency means the concentration at half of the fitted maximal effect; on the % scale 0 is the no-effect control and ±100 the full control effect; nearly all actives have a fitted effect of over 65% in size
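IDH1-R132H (0.5 ug/mL dispensed) in pH 7.5 Tris buffer was preincubated 30 min with compound, then given a substrate mix of 0.016 mM NADPH and 2 mM alpha-KG for 80 min at room temperature; remaining NADPH was read by diaphorase/resazurin fluorescence.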
Resorufin autofl – counter-screen for mutant IDH1 inhibitors: fluorescence interference | inhibition of signal, % at 51.2 µM | 750 tested, under 10 active | Resorufin detection reagent fluorescence interference, cell-free | AID 623980 | shares compounds with mIDH1 inhibitor;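 further: 0% = wells with normal resorufin and full inhibition = wells lacking resorufin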
IDH1 WT – inhibits human wild-type IDH1, mutant selectivity check; shares compounds with mIDH1 inhibitor; WT IDH1 enzyme, NADPH diaphorase/resazurin fluorescence; Potency, µM (series often up to 115 µM), for inactives: at the top dose activity change, negative = inhibition, usual class: inhibitors; hit rate 9% among 750; AID 623995;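 further: potency means the concentration at half of the fitted maximal effect; 0% = full WT IDH1 enzyme control and full inhibition = no enzyme wells; nearly all actives have a fitted effect of over 55% in size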
mIDH1 confirm – inhibits human mutant IDH1 enzyme in cherrypick confirmation | shares compounds with mIDH1 inhibitor | IDH1 R132H enzyme, NADPH diaphorase/resazurin fluorescence | Potency, µM (series often up to 76.6 µM), for inactives: at the top dose activity change, negative = inhibition, actives largely listed as inhibitors | hit rate 83% among 750; further: potency means the concentration at half of the fitted maximal effect; nearly all actives have a fitted effect of over 50% in size
An asterisk follows results filed as active; ? = inconclusive; . = not tested or not shown; [ ] = another dose, or the depositor's remark. The call rests on the fitted dose curve; in most records, active means well fitted curve in the direction sought with a large enough effect; inconclusive means small, poorly fitted or top-dose-only effect, or another doubt; inactive means no such curve, though single readings can be large; an effect the other way counts as inactive or inconclusive.

SMILES	PLK1 PBD inh	TrxR1 inh	VDR inh	Sfp PPTase inh	TrxR1 substrate	mIDH1 inhibitor	Resorufin autofl	IDH1 WT	mIDH1 confirm
Cc1cc(C)cc(NC(=O)CSc2c(C(C)C)cnc3c2c(=O)n(C)c(=O)n3C)c1	.	13%[57.1 µM]	0%	.	0%[57.1 µM]	?	-8	-12%	-7%
CCCCOC(=O)CSc1nnc(-c2ccccc2)o1	.	13%[57.1 µM]	-2%	.	3%[57.1 µM]	-6%	.	.	.
CCc1nc(SCC(=O)N2CC(=O)Nc3ccccc32)c2c(C)c(C)sc2n1	?	10%	-7%	11%	1%	?	7	2%	32µM*
COc1cc(/C=C2\SC(N)=NC2=O)cc(Cl)c1O	26%	-10%	-3%	4%	-12%	3%	.	.	.
CCCOc1ccc(C2c3c(-c4ccccc4O)n[nH]c3C(=O)N2Cc2ccncc2)cc1OCC (stereo not drawn)	.	-13%	3%	.	24%	?	-5	?	45µM*
CCc1cccc(C)c1Nc1c(-c2ccsc2)nc2ncccn12	.	-5%	-6%	.	-1%	30%	.	.	.
NC(=O)c1cccc(-c2ccnc3c2CC(C(=O)NCCc2ccccc2)O3)c1 (stereo not drawn)	1%	.	.	.	.	.	.	.	.
CC(=O)Nc1ccc(C2=NNC(=NCC3CCCO3)SC2)cc1 (stereo not drawn)	-29%	-1%	?	40µM*	-2%	?	-5	364%	45µM*
Cc1ccccc1C1=C/C(=C(\SS/C(C(=O)c2ccc(OCC(=O)O)c(Cl)c2Cl)=C2\C=C(c3ccccc3C)SS2)C(=O)c2ccc(OCC(=O)O)c(Cl)c2Cl)SS1	17µM*	?	40µM*	.	-17%	12µM*	1	0%	40µM*
COc1ccc(S(=O)(=O)N2CCOCC2)cc1NC(=O)c1c(-c2ccccc2)noc1C	-8%	7%[57.1 µM]	-26%	.	-12%	-2%	.	.	.
Cc1ccc(CNC(=O)c2ccc(CSCc3c(F)cccc3Cl)o2)cc1	.	3%[57.1 µM]	6%	.	-2%[57.1 µM]	40µM*	4	-1%	0%
COC(=O)N1C(=O)[C@](c2ccccc2)(C2CCCC2)N1C(=O)OC	?	?	?	7%	13%[57.1 µM]	0%	.	.	.
C=C1CC2C(CCC3(C)C2CCC3(O)C(C)=O)C2(C)CCC(=O)C=C12 (stereo not drawn)	-7%	-4%[57.1 µM]	-1%	2%	11%[57.1 µM]	22µM*	2	35µM*	11µM*
COCCn1c(SCC(=O)N2CCc3ccccc3C2)nc2cc(Cl)ccc2c1=O	1%	6%	2%	-18%	-4%	26µM*	-7	8%	11µM*
CC(=O)c1cccc(N(C(=O)CS(=O)CC(=O)Nc2ccc(F)cc2)C(C(=O)NC2CCCCC2)c2ccc(C)o2)c1 (stereo not drawn)	-11%	?	-1%	8%	-14%	?	0	1%	16µM*
CCOc1ccccc1NC(=O)CSc1cn[nH]n1	-11%	11%	24%	.	-4%	7%	.	.	.
Cc1ccc(N2NC(=O)/C(=C/c3ccc(-c4ccc(Cl)c(C(=O)O)c4)o3)C2=O)cc1	?	0%	?	0%	-6%	0%	.	.	.
CNCC[C@H](Oc1ccccc1OC)c1ccccc1	.	.	5%	8%	.	.	.	.	.
COc1cc(Br)cc(/C=N/N(CCO)C2=NS(=O)(=O)c3ccccc32)c1OC	-20%	16%	8%	-8%	-3%	13µM*	-7	0%	25µM*
CCc1ccc(S(=O)(=O)c2c(C(=O)c3ccccc3)cnc3ccc(CC)cc23)cc1	.	13%	6%	.	4%	-1%	.	.	.
Cc1ccc(C)c(S(=O)(=O)c2cn(C)c3cc(N4CCCCC4C)c(F)cc3c2=O)c1 (stereo not drawn)	.	28%	16%	.	18%	?	4	3%	16µM*
CCN(C[C@H]1N[C@@](CC)(C(=O)OC)[C@H]2C(=O)N(C)C(=O)[C@@H]12)S(=O)(=O)c1ccccc1	-2%	5%	-3%	.	5%	9%	.	.	.
O=S(=O)(Nc1cccc(F)c1)c1ccc2[nH]c3c(c2c1)CCCCC3	.	26%	13%	.	-3%	-5%	.	.	.
COc1ccccc1N(C(=O)c1snc(C(N)=O)c1N)C(C(=O)NC1CCCCC1)c1cccc(OC)c1OC (stereo not drawn)	-3%	27%[57.1 µM]	-2%	6%	35%[57.1 µM]	?	3	-1%	?
COc1ccc(-c2nc3sc(CCNC(=O)c4cccc(C(F)(F)F)c4)c(C)n3n2)cc1	.	10%[57.1 µM]	7%	.	-2%[57.1 µM]	9%	.	.	.
SMILES	PLK1 PBD inh	TrxR1 inh	VDR inh	Sfp PPTase inh	TrxR1 substrate	mIDH1 inhibitor	Resorufin autofl	IDH1 WT	mIDH1 confirm
CCCc1nnc(NC(=O)CC(C)c2ccccc2)s1 (stereo not drawn)	?	8%[57.1 µM]	-20%	3%	-5%[57.1 µM]	6%	.	.	.
CCn1c2ccccc2c2cc(/C=N/n3c(-c4cc(C)[nH]n4)n[nH]c3=S)ccc21	-27%	19%[11.4 µM]	-2%	-28%	4%[57.1 µM]	?	-8	-2%	14µM*
CCS(=O)(=O)c1nc(S(=O)(=O)c2ccc(C)cc2)c(NCc2ccccc2Cl)s1	.	9%	15%	.	-2%	1%	.	.	.
COc1ccc(NC(=O)CCc2nnc3ccc(N4CCN(c5cccc(OC)c5)CC4)nn23)cc1	10%	-5%	5%	2%	-4%	4%	.	.	.
Cc1ccc(C(C(=O)NC2CCCC2)N(C(=O)Cc2cccs2)c2ccc(C)c(C)c2)o1 (stereo not drawn)	-3%	-4%	-12%	-4%	6%[57.1 µM]	5.2µM*	-1	4%	4.5µM*
CC(=O)N1CCc2c(sc3c2c(=O)n(-c2ccccc2)c(=O)n3Cc2cccc(C(F)(F)F)c2)C1	.	5%	-14%	.	-2%	22µM*	-12	7.9µM*	11µM*
CC1=C(C#N)c2nc(N)c(C#N)c(C)c2/C1=C\c1ccc(-c2ccccc2C(=O)O)o1	27µM*	-37%	8%	?	0%[57.1 µM]	?	-1	25µM*	35µM*
Cc1nn(-c2ccccc2)c2c1C(c1ccc(O)c(O)c1)N1C(=N2)C(Nc2ccccc2)=Nc2ccccc21 (stereo not drawn)	-6%	-5%	0%	9%	-5%	29µM*	1	5%	40µM*
O=C(Nc1nnc(Cc2ccccc2)s1)c1ccco1	-2%	25%[57.1 µM]	-4%	16%	6%[57.1 µM]	1%	.	.	.
COc1cc2c(-c3ccc(O)cc3)nc3c(c(C)nn3-c3ccccc3)c2cc1OC	-3%	-22%	-10%	?	51%	?	2	7%	11µM*
Cc1nc([N+](=O)[O-])c(Br)n1CC(=O)c1ccc2ccccc2c1	?	11µM*	-13%	-13%	-5%	?	2	?	28µM*
